Screens: PubChem BioAssay, several laboratories
SENP8 block-1: SENP8 protease inhibition; inhibition, % at 10 µM; AID 2540; hit rate 1.2% among 330,000; Q96LD8; purified SENP8, Z-RLRGG-aminoluciferin cleavage, luminescence; in the data active means inhibition above about 50%
HSP90 refold inh: HSP90 refolding inhibition in rabbit reticulocyte lysate | hit rate 0.91% among 290,000 | luciferase refolding luminescence, 3 h | inhibition, % at 5.6 µM;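 active means inhibition above the screen-wide mean plus 3 SD, computed separately per campaign, cut at about 16% in these data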;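 further: inhibitors lower the luminescence because luciferase stays unfolded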
SENP8 block-2: SENP8 (human) protease inhibition. inhibition, % at 20 µM. recombinant SENP8, Nedd8 substrate fluorescence. hit rate 0.64% among 360,000. Q96LD8. AID 602440; in the data active means inhibition mostly above about 40%, no sharp cut-off; inactive means mostly below about 27%
SENP6 block: inhibitors of human SENP6 protease; Q9GZR1; Recombinant SENP6 catalytic domain, aminoluciferin luminescence; inhibition, % at 10 µM; hit rate 1.8% among 330,000; AID 2599;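 active means inhibition above about 50% at the single tested dose, limit read from the data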
SENP7 inh: blocks the human protease SENP7; AID 434973; hit rate 1.5% among 330,000; inhibition, % at 5 µM; recombinant SENP7, Z-RLRGG-aminoluciferin luminescence, 40 min;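 active means inhibition above about 50% at the single test dose, limit read from the data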
Target sequence (Q9BQF6 706-1050 limits assumed): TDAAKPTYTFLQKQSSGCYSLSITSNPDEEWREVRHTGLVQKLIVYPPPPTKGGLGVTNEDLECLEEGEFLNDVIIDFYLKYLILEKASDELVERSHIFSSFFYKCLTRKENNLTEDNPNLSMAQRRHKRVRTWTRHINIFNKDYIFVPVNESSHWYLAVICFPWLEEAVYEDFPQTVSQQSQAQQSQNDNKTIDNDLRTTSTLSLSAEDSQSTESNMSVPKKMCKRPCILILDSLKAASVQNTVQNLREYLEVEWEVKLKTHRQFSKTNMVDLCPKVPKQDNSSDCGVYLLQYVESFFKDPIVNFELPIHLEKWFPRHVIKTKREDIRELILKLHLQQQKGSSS
Platelet DG rel: modulates dense granule release in human platelets; inhibition, %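 (compounds screened at 7.5 µM in platelet-rich plasma)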; human platelet-rich plasma, SFLLRN dense granule ATP release, luminescence; hit rate 0.22% among 300,000; AID 1663;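 active means mean replicate score, as percent of positive control, at or above 50; inconclusive means mean below 50 but at least one replicate at or above 50; inactive means mean and every replicate below 50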
SENP8 conf: confirmation of human SENP8 protease inhibitors. shares compounds with SENP7 inh. Recombinant SENP8, Z-RLRGG-aminoluciferin luminescence, 60 min. inhibition, % at 12.5 µM. hit rate 40% among 6,200. AID 488912;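 active means mean inhibition across replicates above about 50%, limit read from the data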
SENP6 confirm: confirmation of human SENP6 protease inhibitors; shares compounds with SENP7 inh; recombinant SENP6, Z-RLRGG-aminoluciferin luminescence; inhibition, % at 12.5 µM; hit rate 58% among 6,200
SENP7 conf: confirmation of human SENP7 protease inhibitors; inhibition, % at 12.5 µM; hit rate 69% among 6,200; shares compounds with SENP7 inh; recombinant SENP7, Z-RLRGG-aminoluciferin luminescence, 40 min
Casp3 SENP sel: inhibits human caspase-3 in SENP selectivity test; shares compounds with SENP7 inh; purified caspase-3, Z-DEVD-aminoluciferin luminescence, 60 min; inhibition, % at 12.5 µM; hit rate 60% among 6,200;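 active means mean inhibition above about 50%, limit read from the data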
Target sequence (P42574 28-227 limits assumed): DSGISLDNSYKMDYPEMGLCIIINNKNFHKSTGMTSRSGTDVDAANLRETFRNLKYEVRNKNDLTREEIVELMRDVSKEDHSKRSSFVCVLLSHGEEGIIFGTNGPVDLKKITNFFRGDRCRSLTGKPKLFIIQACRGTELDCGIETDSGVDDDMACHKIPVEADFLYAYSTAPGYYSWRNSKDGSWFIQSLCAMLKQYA
Luc interf: interferes with luciferase luminescence in SENP counter-screen; shares compounds with SENP7 inh; Pre-incubated SENP8/Z-RLRGG-aminoluciferin, luciferase luminescence interference; inhibition, % at 12.5 µM; hit rate 39% among 6,200;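 active means mean inhibition above about 50% when retested at one dose, limit read from the data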
Hits are given with their value; – = inactive; ? = inconclusive; · = not tested or not shown. A selection: hits, their analogues and other compounds. The true share with any hit is near 2.8%.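 How the source made its calls, unless noted: active means mean inhibition above about 50% in the one-dose retest (limit read from the data); inactive means the rest.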

SMILES	SENP8 block-1	HSP90 refold inh	SENP8 block-2	SENP6 block	SENP7 inh	Platelet DG rel	SENP8 conf	SENP6 confirm	SENP7 conf	Casp3 SENP sel	Luc interf
CN(C)c1ccc(C(=O)c2ccccc2)cc1	–	–	–	–	–	–	·	·	·	·	·
Fc1ccc(-c2nc3ccccc3[nH]2)cc1	64	–	–	83	83	–	–	64	89	84	72
COc1cc(CNCc2ccc(C)cc2)cc(OC)c1OC	–	–	–	–	–	–	·	·	·	·	·
CC(C(=O)N(C)C1CCS(=O)(=O)C1)N1C(=O)/C(=C/c2ccc(F)cc2)SC1=S (stereo not given)	–	–	–	–	–	–	·	·	·	·	·
O=C(Nc1ccccc1)c1cc2ccccc2o1	95	–	–	97	98	–	96	98	102	97	98
COc1ccc(S(=O)(=O)N(C)c2ccc(C(=O)NCc3ccccn3)cc2)cc1OC	–	–	–	–	–	–	·	·	·	·	·
COc1ccccc1-c1nc2cc3ccccc3cc2nc1-c1ccccc1	–	–	–	51.5	–	–	–	–	–	–	–
C=CCN(CC=C)Cc1cc(=O)oc2ccccc12	·	·	–	·	·	·	·	·	·	·	·
Cc1cc2c(cc1C)CN(c1ccccc1)C2	57	–	–	59	–	–	51	–	79	79	70
COc1ncnc2c1ncn2CCCNCc1ccc(C)o1	·	·	–	·	·	·	·	·	·	·	·
O=C(CN(C(=O)CCC(=O)Nc1ccccn1)c1ccc(F)cc1)NCc1ccc(F)cc1	–	–	–	–	–	–	·	·	·	·	·
Clc1ccsc1-c1ccc2ccccc2n1	67	–	–	88	81	–	–	78	94	51	–
Nc1c(-c2ccccc2)cnn1-c1cccc(C(F)(F)F)c1	–	–	–	–	–	–	·	·	·	·	·
CCN(CC)S(=O)(=O)c1cccc(-c2nc3n(n2)Cc2ccccc2-3)c1	–	–	–	–	–	–	·	·	·	·	·
COc1ccc(-c2ccc(-c3noc(-c4ccccc4C)n3)c(OC)n2)cc1	–	–	–	–	–	–	·	·	·	·	·
COC(=O)c1cc(S(=O)(=O)N2c3ccccc3CC2C)cn1C (stereo not given)	–	–	–	–	–	–	·	·	·	·	·
COc1cccc(C(C(=O)NC2CCCC2)N(C(=O)c2ccco2)c2ccccc2)c1OC (stereo not given)	–	–	–	–	–	–	·	·	·	·	·
CCOC(=O)c1c(CN(C)C)n(C)c2c(O)c(N=NC(N)=O)c3ccc(Br)cc3c12	–	–	79	68	–	–	–	–	–	–	–
COc1ccc2c(c1)CC/C2=N\OC(=O)c1ccccc1C	72.8	–	–	78.7	79.8	–	–	82.0	82.9	71.6	–
COc1ccc(/C=N/NC(=O)c2ccoc2C)cc1OC	–	–	–	56.3	–	–	–	–	69.8	79.5	52.0
Brc1cc2c(cc1-c1nc3ccccc3s1)OCO2	–	–	–	–	–	–	·	·	·	·	·
Clc1ccc(-c2cn3nc4c(nc3n2)CCCC4)cc1	–	–	–	55.0	–	–	–	61.7	61.5	59.6	–
Cc1coc(C)c1C(=O)Nc1ccc2ccccc2c1	–	–	–	66	–	–	–	–	79	52	60
CCN(CC)c1ccc(/C=N/NC(=O)c2ccoc2C)c(O)c1	94.1	–	–	98.0	100.5	117.3	96.2	97.7	103.4	–	–
CC(=O)Nc1cc([N+](=O)[O-])ccc1N1CCOCC1	–	–	–	–	–	–	·	·	·	·	·
SMILES	SENP8 block-1	HSP90 refold inh	SENP8 block-2	SENP6 block	SENP7 inh	Platelet DG rel	SENP8 conf	SENP6 confirm	SENP7 conf	Casp3 SENP sel	Luc interf
NC(=O)c1ccccc1N/C=C/C(=O)c1cccs1	80.8	–	–	91.7	75.6	–	–	89.5	98.5	93.5	87.8
COc1ccccc1N1CCN(S(=O)(=O)c2ccc(NC(C)=O)cc2)CC1	–	–	–	–	–	–	·	·	·	·	·
c1ccc(N=Nc2ccc3cccccc2-3)cc1	–	·	–	54	68	–	56	68	86	–	–
C[C@]12CC[C@@H]3c4ccc(OC(=O)c5ccccc5)cc4CC[C@H]3[C@@H]1CC[C@@H]2O	–	–	–	–	–	–	·	·	·	·	·
Cc1ccccc1-c1noc(-c2ccc(O)cc2)n1	99	–	–	98	101	100	99	100	102	98	97
CC(=O)N(C)c1ccc(NC(=S)Nc2cccc3ccccc23)cc1	59	–	–	68	–	–	–	–	–	–	–
Cc1cccc(N/C=C/C(=O)c2cccs2)c1C	95.2	–	–	94.8	93.8	–	–	98.8	102.1	94.6	95.0
Clc1ccc(-n2nnc(-c3nccs3)n2)cc1Cl	72	–	–	82	82	–	–	–	60	68	–
CC(C)CCN1C(=O)c2ccc(C(=O)Nc3ccccc3C(=O)O)cc2C1=O	66	–	–	74	–	–	76	77	86	60	77
Cc1ccc(C(=O)N/N=C\c2c(C)nn(-c3ccccc3)c2Cl)cn1	–	–	–	–	–	–	·	·	·	·	·
Cc1ccccc1-c1noc(-c2ccccc2F)n1	90	–	–	84	96	–	78	78	94	81	61
Brc1ccc(-c2nc3ccccc3s2)s1	95	–	–	95	96	–	66	82	87	–	67
Cc1ccc(S(=O)(=O)n2nccc2-c2c(-c3ccccc3)noc2C)cc1	–	–	–	–	–	–	·	·	·	·	·
Cc1ccc(NC(=S)Nc2cccc3cnccc23)c(C)c1	87.3	–	–	94.7	77.1	–	–	–	–	–	–
O=C(NCCN1CCCCC1)Nc1ccc(F)cc1	–	–	–	–	–	–	·	·	·	·	·
O=[N+]([O-])c1ccccc1N(S(=O)(=O)c1ccccc1)S(=O)(=O)c1ccccc1	·	·	–	·	·	·	·	·	·	·	·
C=CCn1c(NC(=O)c2ccc(Br)o2)c(S(=O)(=O)c2ccccc2)c2nc3ccccc3nc21	–	–	–	73	–	–	–	–	–	–	–
Cc1ccccc1Nc1nc(N)c2ccccc2n1	91	18	–	–	95	58	94	95	102	97	95
Cc1ccccc1NC(=O)c1cc(=O)c2ccccc2o1	–	–	–	–	–	–	·	·	·	·	·
O=C1NC(c2ccc(Br)cc2)Nc2sc3c(c21)CCC3 (stereo not given)	–	–	–	–	–	–	·	·	·	·	·
O=C(c1ccc(N2CCN(C(=O)c3ccc(F)c(F)c3)CC2)cc1)c1cccc(F)c1	–	–	–	–	–	–	·	·	·	·	·
CCCn1nc(C(=O)Nc2ccc3c(c2)OCCO3)c2ccccc2c1=O	–	·	–	–	–	·	·	·	·	·	·
CC(=O)Nc1ccc(S(=O)(=O)NC2C3(C)CCC(C3)C2(C)C)cc1 (stereo not given)	–	–	–	–	–	–	·	·	·	·	·
